Structures are written as SMILES. Compounds without any hit were thinned out: in the full panel of roughly 83,000, 20% have a hit.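 96-well plates, one dose, 48 hours. Percent growth reported; active if below 10.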 A number with no mark means an inactive call. The source made the active and inactive calls.

The test has as its system NCI-H23 lung. Put plainly: NCI-60 one-dose screen, 48 h (100 = growth as untreated, 0 = no growth, -100 = all killed). The conditions noted are these: 10 µM unless noted. How it is done: Growth inhibition of the NCI-H23 human Non-Small Cell Lung tumor cell line is measured as a screen for anti-cancer activity. Cells are grown in 96 well plates and exposed to the test compound for 48 hours. Compounds are tested at a single concentration, which is 10^-5 M for most compounds. The reported endpoint is percent growth (GI% or GIPRCNT), where numbers from 0 - 100% represent growth inhibition, and numbers from -100% - 0 represent cell death. For example, a value of 40 represents 60% growth inhibition. A value of 0 means no net growth occurred over the course of the experiment. A value of -40 indicates 40% of cells at the beginning of the experiment died by the end of the experiment. A value of -100 means all cells are dead at the end of the experiment.
NCI-60 Human Tumor Cell Lines Screen was performed using the standard one-dose NCI protocol, which is described in more detail at https://dtp.cancer.gov/discovery_development/nci-60/default.htm.
Compounds with GIPRCNT values below 10 were considered active. Activity score was based on GIPRCNT using the following formula: […]
Score is 0 for GIPRCNT values of 100 or above, 50 for GIPRCNT values of 0, and 100 for GIPRCNT values of -100.
In the case of `COc1cc(-c2nc3cc(Cl)c(Cl)cc3[nH]2)ccc1OCc1nnc(-c2cccs2)o1`, the growth is 47.4%. As for `C=C1CC[C@@H]2[C@]3(C)COC(c4ccccc4)O[C@@H]3CC[C@@]2(C)[C@@H]1C/C=C1/C(=O)OCC1OC(C)=O` (stereo not given in full), the growth was -18.5% (active). To `CCOC(=O)COc1c(OC)c(OC)cc2oc(-c3cccc(C(=O)Nc4ccc(Cl)cc4)c3)cc(=O)c12` belongs 62.9%; to `N#Cc1c(-c2ccc(Cl)cc2)nc2n[nH]c(-c3ccc(Cl)cc3)c2c1-c1ccc(C(F)(F)F)cc1`, -13.5% (active); to `Cn1cc(-c2cc(N)n3nc(-c4c[nH]c5ccccc45)cc3n2)c2cc(Br)cnc21`, -63.8% (active). With `Cc1cccc(-c2nc(Nc3ccc(C)c(S(N)(=O)=O)c3)c3ccccc3n2)c1`, the growth was 12.9%. On to `COc1cc2c(c(OC)c1OC)C(=O)CC(c1cccc(NC(=O)c3cccc(NC(=O)[C@H](C)NC(=O)OC(C)(C)C)c3)c1)O2` (stereo not given in full), for which the growth was 70.4%. To `C=C1CC[C@@H]2[C@]3(C)COC(c4cn[nH]c4-c4ccccc4)O[C@@H]3CC[C@@]2(C)[C@@H]1C/C=C1/C(=O)OCC1O` (stereo not given in full) belongs -27.2% (active).

In the case of `CC1=C(C(=O)OC(C)C)C(c2cccc(O)c2)NC(=S)N1` (stereo not given), the growth is 106%. The value for `C=C1CC[C@@H]2[C@]3(C)COC(c4cn[nH]c4-c4ccc(C)cc4)O[C@@H]3CC[C@@]2(C)[C@@H]1C/C=C1/C(=O)OCC1O` (stereo not given in full) was -8.25% (active); that for `COc1cccc(/C=C/C(=O)c2ccc(OC)c(S(N)(=O)=O)c2)c1` was 15.1%; that for `O=C(Cn1c(/C=C/c2ccccc2)nc2ccccc2c1=O)Nc1ccc(Cl)cc1` was 59.8%. With `COc1cc(OC)cc(C(=O)Nc2cccc(-c3cn(-c4ccc(S(N)(=O)=O)cc4)nn3)c2)c1`, the growth was 80.3%.

For the compound `Cc1ccc(C2CC(c3ccc(S(=O)(=O)NCCNc4nc(Nc5ccc(F)cc5)nc(N(C)C)n4)cc3)=Nc3c(N)nc(N)nc3N2)cc1` (stereo not given), the growth is 65.3%. In the case of `CC12CC[C@@H]3[C@]4(C)COC(c5cn[nH]c5-c5cccc(Cl)c5)O[C@@H]4CC[C@@]3(C)[C@@H]1CC(C1=CCOC1=O)O2` (stereo not given in full), the growth is 43.5%. The value for `COc1ccc(NC(=O)Cn2c3c(sc2=O)[C@H]2[C@@H](O)[C@@H](O)[C@H](O)[C@@H]2CS3)cc1` was 104%; that for `CCCCCCCCOc1cccc(S(=O)(=O)Nc2ccc(C)cc2C(=O)O)c1` was 96.3%.

Take `O=C(NNc1nc2cc(C(F)(F)F)ccc2n2cccc12)c1cnccn1`: the growth is -27.5% (active). On to `CC(C)(C)OC(=O)/C=C/c1cccc2c1C(=O)NC(C)(c1cc3cc(Cl)ccc3oc1=O)N2` (stereo not given), for which the growth was 53%.

On to `COc1ccc(C(SCCNCc2cc(N(C)C)ccn2)(c2ccccc2)c2ccccc2)cc1`, for which the growth was -10.7% (active). In the case of `O=C(c1ccc(OCCN2CCOCC2)cc1)C1[C@H](c2ccc(Cl)cc2)[C@@H](c2ccccc2)NC12C(=O)Nc1ccc(Br)cc12` (stereo not given in full), the growth is 26.1%.

Consider `CC(C)CSc1nc(NCCc2c[nH]c3ccccc23)c(C#N)c(-c2ccccc2)n1`, for which the growth is 76.6%. With `Cc1ccc(NCC(=O)Cn2cc(COc3ccc(C=Nc4cnc5ccccc5c4)cc3)nn2)cc1`, the growth is 109%. To `O=C(NN1C(=O)/C(=C/C=C/c2ccc([N+](=O)[O-])o2)SC1=S)c1ccc(Cl)cc1` belongs -86.7% (active); to `Cn1cc(-c2nnc(N)nc2-c2c[nH]c3ccccc23)c2cccnc21`, 65.7%; to `CSc1ccc(NC(=O)c2ccc3nn(/C(C#N)=C/c4ccccn4)nc3c2)cc1`, -90.9% (active). The value for `CC(=O)Oc1ccc(/C=C/C(=O)N[C@@H](Cc2ccccc2)C(O)C(=O)NCc2ccccc2)cc1OC(C)=O` (stereo not given in full) was 93.3%. `O=c1[nH]c2ccc(Cl)cc2cc1CSc1nccc(-c2ccc(Cl)cc2)n1`: the growth was 53.9%. The value for `COc1cc(-c2cc(-c3cccc(OCC(=O)O)c3)[nH]c(=O)c2C#N)cc(OC)c1OC` was 101%. Take `N=C1N=C(SCc2nc3ccccc3[nH]2)NC(=O)/C1=C/c1ccc(Cl)cc1`: the growth is 98.8%. For the compound `CCOC(=O)/C=C/c1cccc2c1C(=O)NC(C)(c1cc3cc(Cl)ccc3oc1=O)N2` (stereo not given), the growth is 50.9%. Take `Cc1ccc(C(=O)CSc2nc3ccc(F)cc3c(=O)n2-c2ccc(Cl)cc2)cc1`: the growth was 46%. To `Brc1ccc(N/N=C/c2c[nH]c3ccc(Br)cc23)nc1` belongs -58.2% (active); to `CN(C)CCOc1ccc(C(=O)C2[C@H](c3ccc(Cl)cc3)[C@@H](c3ccccc3)NC23C(=O)Nc2ccccc23)cc1` (stereo not given in full), 79.6%; to `CC1(C)CC[C@]2(C(=O)Nc3ccc(F)cc3)CC[C@]3(C)C(=CCC4[C@@]5(C)C[C@@H](O)[C@H](O)[C@@](C)(CO)C5CC[C@]43C)C2C1` (stereo not given in full), 49.8%. With `CCCn1cc(-c2nc(Nc3ccc(C(=O)NCCCCNc4cccc5c4C(=O)N(C4CCC(=O)NC4=O)C5=O)cc3)nc3[nH]ccc23)cn1` (stereo not given), the growth is 65.3%. The value for `N#Cc1c(-c2ccc(Cl)cc2)nc2n[nH]c(-c3ccc(Cl)cc3)c2c1-c1cccs1` was 62.7%; that for `O=C(/C=C/c1cccc(OCc2ccccc2)c1)c1nc2ccccc2[nH]1` was 63.7%; that for `C=C1CC[C@@H]2[C@]3(C)COC(c4cn(-c5ccccc5)nc4-c4ccccc4)O[C@@H]3CC[C@@]2(C)[C@@H]1C/C=C1/C(=O)OC[C@H]1O` (stereo not given in full) was -84.7% (active). Turning to `C=C1CCC2C3(C)COC(c4ccco4)OC3CCC2(C)C1CC(Sc1ccccc1)C1=CCOC1=O` (stereo not given), the growth was 64.8%.

Source of the values: PubChem BioAssay (NCI).
